Compounds with a hit are over-represented: about 11% of the library has one in this group of screens.
PNC assembly inh: High Content Assay for Compounds that inhibit the Assembly of the Perinucleolar Compartment | activity change (PNC), negative = inhibition, % at 10 µM | PC3M PTB-GFP, PNC prevalence imaging, 16 h; hits give low values | 140,000 compounds, 3.1% hits;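 active = readout at or below -70, meaning at least 70% loss of cells showing the perinucleolar compartment, a nuclear body marking cancer cells; inconclusive = readout between -30 and a set limit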
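Compounds are pinned in duplicate onto adhered PC3M cells stably expressing GFP-tagged PTB and incubated 16 h at 37 C. Cells are then fixed, nuclei stained with Hoechst, and PNC-positive cells counted.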
HPGD block: qHTS Assay for Inhibitors of HPGD (15-Hydroxyprostaglandin Dehydrogenase); Potency, µM, usual class: inhibitors; purified HPGD, NADH fluorescence kinetic, PGE2 substrate; 15-hydroxyprostaglandin dehydrogenase [NAD(+)] (Homo sapiens), P15428; 150,000 compounds, 4.3% hits; AID 894, 2007
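NADH formation kinetics: reaction with 30 uM PGE2 and 1 mM NAD+ (final), 20 nM enzyme, Tris-HCl pH 8 with Tween 20, after 15 min compound preincubation at room temperature. Fluorescence change, last versus first of five reads.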
KDM4E inh: qHTS Assay for Inhibitors of Human Jumonji Domain Containing 2E (JMJD2E); JMJD2E catalytic domain, FDH-coupled NADH fluorescence (FDH is formaldehyde dehydrogenase); Potency, µM (top dose mostly 57.1 µM), most hits filed as inhibitors; AID 2147, 2009; 230,000 compounds, 1.6% hits; note: nearly all actives have a fitted effect of over 50% in size
ALDH1A1 block: qHTS Assay for Inhibitors of Aldehyde Dehydrogenase 1 (ALDH1A1) | Aldehyde dehydrogenase 1A1 (Homo sapiens), P00352 | Purified ALDH1A1, NADH fluorescence, propionaldehyde substrate | Potency, µM (top dose mostly 75.3 µM), actives largely listed as inhibitors | 220,000 compounds, 7.3% hits | AID 1030, 2008
Target sequence (P00352 whole entry, looked up): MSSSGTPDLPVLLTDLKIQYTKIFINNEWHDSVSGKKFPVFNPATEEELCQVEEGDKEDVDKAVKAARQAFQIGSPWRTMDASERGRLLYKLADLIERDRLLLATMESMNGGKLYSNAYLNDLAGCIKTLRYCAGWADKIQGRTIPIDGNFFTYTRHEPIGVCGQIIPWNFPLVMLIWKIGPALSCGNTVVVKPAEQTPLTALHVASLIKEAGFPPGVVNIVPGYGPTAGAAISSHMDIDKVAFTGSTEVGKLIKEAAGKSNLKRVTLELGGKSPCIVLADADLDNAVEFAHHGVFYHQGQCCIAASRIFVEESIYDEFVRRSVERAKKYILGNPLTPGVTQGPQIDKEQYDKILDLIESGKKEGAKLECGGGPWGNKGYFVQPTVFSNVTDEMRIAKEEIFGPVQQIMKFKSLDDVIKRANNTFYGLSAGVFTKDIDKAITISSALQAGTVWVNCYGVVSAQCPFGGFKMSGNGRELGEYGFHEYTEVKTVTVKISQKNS
Hits are given with their value; [ ] = remark or other dose. Unless noted, calls come from the whole dose curve; as a rule, active = well fitted inhibition curve with a large enough effect (not every such curve was filed as active); inconclusive = small, poorly fitted or top-dose-only effect, or another doubt; inactive = no such curve, though single readings can be large or run the other way.

Screening O=C(CSc1nnc(-c2ccccc2Cl)o1)Nc1ccc2c(c1)OCCO2 returned PNC assembly inh inactive, HPGD block inactive, KDM4E inh inactive and ALDH1A1 block 20µM.
For CCn1ncc(Br)c1C(=O)Nc1cc([N+](=O)[O-])ccc1C the results were PNC assembly inh inactive, HPGD block inactive, KDM4E inh inactive and ALDH1A1 block inactive.
For O=C(Nc1ccc(F)cc1)N1CCC(c2nc3c(nnn3Cc3ccccc3Cl)c(=O)[nH]2)CC1 the results were KDM4E inh inactive and ALDH1A1 block inactive.
Cc1ccc(-c2cc(-c3ccccc3)no2)c(O)c1 was read as PNC assembly inh inactive, HPGD block inactive, KDM4E inh inactive and ALDH1A1 block inactive.
`CCSc1nc(C)nc2sc(C)c(C)c12` gave KDM4E inh inactive.
`COc1ccc(C(=O)CC(=O)C(=O)NCCc2cccc(C)c2)cc1` gave PNC assembly inh inactive, HPGD block inactive, KDM4E inh inactive and ALDH1A1 block 2.2µM.
For CO[C@@]1(NC(=O)Cc2cccs2)C(=O)N2C(C(=O)O)=C(COC(N)=O)CS[C@@H]21 the results were PNC assembly inh inactive, HPGD block inactive, KDM4E inh 32µM and ALDH1A1 block inactive.
Cc1ccc(NC(=O)C(C)Sc2nc(=O)cc(N)n2-c2ccccc2)cc1 (stereo not given) was read as PNC assembly inh inactive, HPGD block inactive, KDM4E inh inactive and ALDH1A1 block 11µM.
For C=CCSC1=N/C(=C\c2ccc(C(=O)O)cc2)C(=O)S1 the results were KDM4E inh inconclusive and ALDH1A1 block 3.5µM.
`O=C(C1CC1)N1CCc2cc(Br)cc(S(=O)(=O)NCc3ccco3)c21` gave PNC assembly inh inactive, HPGD block inactive, KDM4E inh inactive and ALDH1A1 block 2µM.
`Cc1c(Cl)cccc1NC(=S)NC(=O)CCN1C(=O)c2ccccc2C1=O` gave PNC assembly inh inactive, HPGD block inactive, KDM4E inh inactive and ALDH1A1 block inconclusive.
`Cc1ccc(N(C(C)C(=O)NCc2ccncc2)S(C)(=O)=O)cc1C` (stereo not given) gave KDM4E inh inactive and ALDH1A1 block inactive.
Screening Nc1nc(SCc2ccc(Cl)cc2Cl)nc2nc3c(cc12)CCCC3 returned PNC assembly inh -83, HPGD block inactive, KDM4E inh inconclusive and ALDH1A1 block inactive.
Cc1ccc(NC(=O)Cc2ccc3c(c2)OCCO3)cc1S(=O)(=O)N1CCCCC1 was read as KDM4E inh inactive.
For COc1ccc([N+](=O)[O-])cc1NC(=O)C(C)OC(=O)/C=C/c1ccco1 (stereo not given) the results were PNC assembly inh inactive, HPGD block 28µM, KDM4E inh inactive and ALDH1A1 block inconclusive.
`COc1cccc(C=Nc2ccccc2C(=O)Nc2ccccc2)c1O` gave PNC assembly inh -110, HPGD block inconclusive, KDM4E inh inactive and ALDH1A1 block inconclusive.
O=C1CCCN1c1ccc(S(=O)(=O)Nc2ccc3c(c2)OCCO3)cc1 was read as PNC assembly inh inconclusive, HPGD block inactive, KDM4E inh inactive and ALDH1A1 block inactive.
For O=C(CSc1nnnn1-c1ccccc1)N1CCCc2ccccc21 the results were PNC assembly inh inactive, HPGD block inactive, KDM4E inh inactive and ALDH1A1 block 7.9µM.
Screening COc1cccc(CN2CCN(C(=O)c3ccc(-c4ccccc4)cc3)CC2)c1 returned PNC assembly inh inactive, HPGD block inactive, KDM4E inh inconclusive and ALDH1A1 block inconclusive.
`COc1ccc(CCNC(=O)CN2CCN(c3ccccc3Cl)CC2)cc1` gave PNC assembly inh inconclusive, HPGD block inactive, KDM4E inh inactive and ALDH1A1 block 3.2µM.
`N#CC1=C(N)OC2=C(CCC/C2=C/c2ccoc2)C1c1ccoc1` (stereo not given) gave PNC assembly inh inconclusive, HPGD block inconclusive, KDM4E inh 25.1µM and ALDH1A1 block inconclusive.
Clc1ccc(CN2CCN(/N=C/c3ccco3)CC2)cc1 was read as KDM4E inh inactive and ALDH1A1 block inconclusive.
COc1ccc(NS(=O)(=O)c2ccc(NC(=S)NC(=O)c3ccc(Br)cc3)cc2)nn1 was read as PNC assembly inh inactive, HPGD block inactive, KDM4E inh inactive and ALDH1A1 block inconclusive.
Screening Cc1nn(-c2ccccc2)c(Cl)c1/C=N/NC(N)=O returned KDM4E inh inactive.
`COc1ccccc1/C=C1\CCCC2=C1Nc1nnnn1C2c1ccccc1OC` (stereo not given) gave PNC assembly inh inactive, HPGD block inactive, KDM4E inh inactive and ALDH1A1 block 25µM.
`O=C(NCc1cccs1)c1ccc([N+](=O)[O-])cc1Cl` gave PNC assembly inh inactive, HPGD block inconclusive, KDM4E inh inactive and ALDH1A1 block inactive.
Screening CC1(C)CC(=O)C(N=Nc2ccc(Br)cc2)=C(O)C1 returned KDM4E inh inactive.
O=C(c1cccc(F)c1)N1CCC2(CCN(Cc3ccccc3)CC2)CC1 was read as HPGD block inactive and ALDH1A1 block inactive.
`COc1ccccc1NCCC(=O)OCC(=O)NC1CCCCCC1` gave PNC assembly inh inconclusive, HPGD block inactive, KDM4E inh inactive and ALDH1A1 block inactive.
Screening O=C(c1ccco1)N1CCN(CCOCCOc2cccc3ccccc23)CC1 returned PNC assembly inh -80, HPGD block inactive, KDM4E inh inactive and ALDH1A1 block inactive.
`COc1cccc(N2C(=O)CC(N3CCC(C(N)=O)(N4CCCCC4)CC3)C2=O)c1` (stereo not given) gave PNC assembly inh inactive, HPGD block inactive, KDM4E inh inactive and ALDH1A1 block 10µM.
Screening C#CCOCCOCCOCCNc1nc(N2CCN(C(=O)[C@H](CCC(=O)O)n3cc(C(N)CO)nn3)CC2)nc(N2CCN(C(=O)[C@H](CCC(=O)O)n3cc(C(N)CC(C)C)nn3)CC2)n1 (stereo not given in full) returned KDM4E inh 22µM.
For Cc1sc(C(=O)Nc2ccc3ccccc3c2)cc1CC(=O)O the results were KDM4E inh inactive and ALDH1A1 block inactive.
For CN(C)CCCOC(=O)COc1ccc(Br)cc1 the results were KDM4E inh inactive and ALDH1A1 block inactive.
`Cc1cc(C)nc(NC(=O)CSc2ncccn2)n1` gave KDM4E inh inactive and ALDH1A1 block inactive.
For N#CC1=C(N)SC(N)=C(C#N)C1Cc1ccccc1 the results were PNC assembly inh inactive, HPGD block 11.2µM, KDM4E inh inactive and ALDH1A1 block 8.91µM.
For Cc1cc(C)n(CCc2nc(-c3ccc(C(C)(C)C)cc3)cs2)n1 the results were PNC assembly inh inactive, KDM4E inh inactive and ALDH1A1 block inconclusive.
For Cc1cc(NC(=O)COC(=O)COc2cccc3c2OC(C)(C)C3)no1 the results were PNC assembly inh inactive, HPGD block inactive, KDM4E inh inactive and ALDH1A1 block inactive.
For CC(C)[C@@H](CC(=O)N[C@@H]1CCCC[C@H]1C(=O)N[C@H](CC(=O)N[C@@H](CCC(=O)O)CC(=O)O)Cc1c[nH]c2ccccc12)NC(=O)C[C@H](Cc1ccccc1)NC(=O)[C@@H]1CCCC[C@H]1N the results were HPGD block inactive, KDM4E inh inactive and ALDH1A1 block inactive.
`Nc1nc(-c2ccc3c(c2)NC(=O)CO3)cs1` gave PNC assembly inh inconclusive, HPGD block 17.8µM, KDM4E inh inactive and ALDH1A1 block 3.16µM.

Screening data deposited in PubChem by National Center for Advancing Translational Sciences (NCATS).
